“And” between values parts separate entries of the source, which are not always exact repeats. Identical values can stand only once. Counter-ions that a name gives are not always drawn.
Legend:
Test in all cases: cell viability relative to vehicle control; higher = less cytotoxic
Settings in all cases: 10 µM
[1] = system: K562
Summary of the method: (§1)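 Four leukaemia lines, as CRISPR-edited mutant clones and isogenic wild-type clones, were tested against Selleck bioactive, kinase and epigenetic probe libraries after removal of identity-inconsistent compounds. Cells were exposed to a single 10 µM dose for 48 h, and CellTiter-Glo luminescence was then read. Viability was calculated relative to the on-plate vehicle control.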

[2] = system: MARIMO
Summary of the method: as §1

[3] = system: MOLM14
Summary of the method: as §1

[4] = system: OCI-AML2
Summary of the method: as §1

Row | Structure (SMILES) | cell viability ([1]; SRSF2 genotype: SRSF2 P95H/wt) | cell viability ([1]; SRSF2 genotype: SRSF2 wt/wt) | cell viability ([2]; SRSF2 genotype: SRSF2 P95H/wt) | cell viability ([2]; SRSF2 genotype: SRSF2 wt/wt) | cell viability ([3]; SRSF2 genotype: SRSF2 P95H/wt) | cell viability ([3]; SRSF2 genotype: SRSF2 wt/wt) | cell viability ([4]; SRSF2 genotype: P95H/wt) | cell viability ([4]; SRSF2 genotype: wt/wt)
1 | O=C(NO)c1cnc(NC2(c3ccccc3)CC2)nc1 | 8.09% and 28.4% | 35.4% | 3.94% | 3.14% | 4.83% | 1.94% | 0.88% | 2.07%
2 | C=CCn1c(=O)c2cnc(Nc3ccc(N4CCN(C)CC4)cc3)nc2n1-c1cccc(C(C)(C)O)n1 | 8.01% and 13.9% | 10.5% | 11.7% | 6.8% | 11.6% | 4.1% | 9.17% | 8.01%
3 | COc1ccccc1OCCNCC(O)COc1cccc2[nH]c3ccccc3c12 (stereo not drawn) [Carvedilol] | 51.6% and 66.2% | 52.8% | 53% | 56.8% | 53.6% | 56.4% | 56.1% | 56.2%
4 | COc1ccccc1S(=O)(=O)Nc1ccc2c(c1)CN(C)C(=O)N2 | 81.5% and 75.9% | 76.5% | 48.9% | 46.6% | 33.4% | 34.5% | 27.1% | 40.2%
5 | CC1CCC2(C(=O)OC3OC(CO)C(O)C(O)C3O)CCC3(C)C(=CCC4C5(C)CCC(OC6OCC(O)C(O)C6O)C(C)(C)C5CCC43C)C2C1(C)O (stereo not drawn) [Ziyu-glycoside I] | 103% and 96.8% | 99.4% | 101% | 99.9% | 107% | 105% | 99% | 100%
6 | CN1CCC(c2c(O)cc(O)c3c(=O)cc(-c4ccccc4Cl)oc23)C(O)C1 (stereo not drawn) [Flavopiridol (Alvocidib) HCl] | 5.96% and 15.8% | 7.9% | 11.1% | 4.66% | 3.87% | 0.54% | 5.83% | 16.3%
7 | CCC(C)n1ncn(-c2ccc(N3CCN(c4ccc(OCC5COC(Cn6cncn6)(c6ccc(Cl)cc6Cl)O5)cc4)CC3)cc2)c1=O (stereo not drawn) [Itraconazole (Sporanox)] | 76.7% and 94.4% | 83.1% | 49.6% | 55% | 71.1% | 96.7% | 50.8% | 55.4%
8 | O=C(NCc1ccc(Oc2ccccc2)cc1)c1nc(-c2cc(Br)c(O)c(Br)c2)no1 | 77.6% and 72% | 66.7% | 80.5% | 91.8% | 59.8% | 84.5% | 88.4% | 81.9%
9 | C/C=C/c1ccc(OC)cc1 [Trans-Anethole] | 107% and 99.3% | 97.3% | 103% | 102% | 103% | 103% | 92% | 116%
10 | CN(CCOc1ccc(CC2SC(=O)NC2=O)cc1)c1ccccn1 (stereo not drawn) [Rosiglitazone HCl] | 100% and 101% | 97.4% | 102% | 115% | 103% | 109% | 102% | 105%
11 | C[C@@H](Oc1cc(-n2cnc3ccc(CN4CCN(C)CC4)cc32)sc1C(N)=O)c1ccccc1C(F)(F)F | 31.9% and 32.9% | 34.1% | 35.9% | 34.3% | 16.8% | 7.12% | 4.11% | 17.1%
12 | CC(C)(C)OC(=O)Nc1ccc(-c2cc(C(=O)NCCCCCCC(=O)NO)no2)cc1 | 1.43% and 12.4% | 5.74% | 9.27% | 11.5% | 0.79% | 0.64% | 1.39% | 2.31%
13 | CC[C@H]1OC(=O)[C@H](C)[C@@H](O[C@H]2C[C@@](C)(OC)[C@@H](O)[C@H](C)O2)[C@H](C)[C@@H](O[C@@H]2O[C@H](C)C[C@H](N(C)C)[C@H]2O)[C@](C)(O)C[C@@H](C)[C@@H]2N[C@@H](COCCOC)O[C@H]([C@H]2C)[C@]1(C)O [Dirithromycin] | 98.3% and 98% | 98.5% | 97.1% | 109% | 98.7% | 102% | 94.6% | 107%
14 | Cc1nc(Nc2ncc(C(=O)Nc3c(C)cccc3Cl)s2)cc(N2CCN(CCO)CC2)n1 [Dasatinib] | 21.5% and 39.8% | 27.1% | 68.1% | 61.3% | 40.3% | 35.1% | 31.8% | 40.6%
15 | C=C1CCC[C@]2(C)C=C3OC(=O)C(C)=C3C[C@@H]12 [Atractylenolide I] | 102% and 110% | 106% | 97.2% | 102% | 103% | 103% | 116% | 91.6%
16 | CN1CCC(=C2c3ccccc3CCn3c(C=O)cnc32)CC1 [Alcaftadine] | 102% and 104% | 100% | 100% | 94.7% | 99.7% | 99.4% | 109% | 97.4%
17 | CC(C)=CC(=O)O[C@H]1Cc2cc3ccc(=O)oc3cc2OC1(C)C [Decursin] | 89.5% and 93.4% | 90% | 81.6% | 88.5% | 91.1% | 92.5% | 83.7% | 87%
18 | CC(=O)O[C@]1(C(C)=O)CC[C@H]2[C@@H]3C=C(C)C4=CC(=O)CC[C@]4(C)[C@H]3CC[C@@]21C [Megestrol Acetate] | 90.8% and 87.5% | 86.6% | 56.5% | 46.6% | 84.8% | 87.6% | 61.8% | 73.1%
19 | CCOc1ccccc1N=Nc1c(C)[nH]n(-c2nc(-c3ccccc3)cs2)c1=O | 95.7% and 103% | 91.9% | 101% | 96.5% | 97.8% | 95.9% | 108% | 97.2%
20 | COc1cc([C@@H]2Oc3cc([C@H]4Oc5cc(O)cc(O)c5C(=O)[C@@H]4O)ccc3O[C@H]2CO)ccc1O [Silymarin (Silybin B)] | 106% and 94.4% | 95.6% | 99.6% | 108% | 105% | 102% | 106% | 114%
21 | CO[C@@H]1[C@@H](O[C@@H]2O[C@H](C)[C@@H](O[C@H]3C[C@@](C)(O)[C@@H](O)[C@H](C)O3)[C@H](N(C)C)[C@H]2O)[C@@H](CC=O)C[C@@H](C)[C@@H](O[C@H]2CC[C@H](N(C)C)[C@@H](C)O2)/C=C/C=C/C[C@@H](C)OC(=O)C[C@H]1OC(C)=O [Acetylspiramycin (ASPM)] | 87.2% and 93.6% | 89.4% | 91.4% | 90.3% | 84.4% | 90.9% | 83.1% | 76.8%

Row | Structure (SMILES) | cell viability ([1]; SRSF2 genotype: SRSF2 P95H/wt) | cell viability ([1]; SRSF2 genotype: SRSF2 wt/wt) | cell viability ([2]; SRSF2 genotype: SRSF2 P95H/wt) | cell viability ([2]; SRSF2 genotype: SRSF2 wt/wt) | cell viability ([3]; SRSF2 genotype: SRSF2 P95H/wt) | cell viability ([3]; SRSF2 genotype: SRSF2 wt/wt) | cell viability ([4]; SRSF2 genotype: P95H/wt) | cell viability ([4]; SRSF2 genotype: wt/wt)
22 | CN1CCC(=C2c3ccccc3CCc3cccnc32)CC1 [Azatadine dimaleate] | 100% and 108% | 94.1% | 92.2% | 102% | 91.9% | 100% | 88% | 99%
23 | CCN1CCN(Cc2ccc(Nc3ncc(F)c(-c4cc(F)c5nc(C)n(C(C)C)c5c4)n3)nc2)CC1 | 1.86% and 0.59% | 0.69% | 0.46% | 0.64% | 0.3% | 0.31% | 0.29% | 0.39%
24 | CN(NC(=O)CC(=O)NN(C)C(=S)c1ccccc1)C(=S)c1ccccc1 [Elesclomol (STA-4783)] | 28.9% and 15.4% | 51.2% | 11.8% | 21.5% | 0.35% | 0.25% | 2.86% | 12.4%
25 | COc1ccc2ccc(=O)oc2c1CC=C(C)C [Osthole (Osthol)] | 97.5% and 91.7% | 90.1% | 94.2% | 93.2% | 88.7% | 94.3% | 93.2% | 95.5%
26 | C[C@@H]1COC(Nc2ccc3ncnc(Nc4ccc(OCc5nccs5)c(Cl)c4)c3c2)=N1 [Varlitinib] | 86.5% and 83.2% | 88.1% | 89.2% | 109% | 91.7% | 96.3% | 87% | 88.2%
27 | CCC(=O)NC[C@@H]1C[C@H]1c1cccc2c1CCO2 [Tasimelteon] | 92.1% and 87.6% | 84.4% | 92.1% | 101% | 89% | 93.1% | 88% | 99.3%
28 | O=c1[nH]c(=O)c2[nH]cnc2[nH]1 [2,6-Dihydroxypurine] | 107% and 100% | 104% | 106% | 110% | 101% | 107% | 101% | 109%
29 | CC(C)CCNc1ncccc1C(=O)N1CCN(Cc2ccccc2)CC1 | 103% and 100% | 102% | 93.8% | 105% | 96.9% | 103% | 103% | 105%
30 | COc1c(N2C[C@@H]3CCCN[C@@H]3C2)c(F)cc2c(=O)c(C(=O)O)cn(C3CC3)c12 [Moxifloxacin] | 94.1% and 92.9% | 90.2% | 93.9% | 99.8% | 95.3% | 96.4% | 86.8% | 90.4%
31 | COc1cccc2c1c(O)c(C(=O)N(C)c1ccc(C(F)(F)F)cc1)c(=O)n2C [Tasquinimod] | 108% and 106% | 99.1% | 109% | 116% | 106% | 106% | 101% | 110%
32 | Cc1c[nH]c(=O)[nH]c1=O [Thymine] | 99.9% and 101% | 96.8% | 101% | 95.1% | 109% | 102% | 106% | 101%
33 | COc1cc(C(C)=O)ccc1OCCCN1CCC(c2noc3cc(F)ccc23)CC1 [Iloperidone (Fanapt)] | 81.7% and 86.8% | 86.3% | 68.2% | 90.2% | 85.9% | 88.5% | 71.4% | 83.4%
34 | NS(N)(=O)=O [Sulfamide] | 104% and 96% | 108% | 98.6% | 103% | 102% | 107% | 98.4% | 108%
35 | C[C@H]1[C@H](C)CC[C@]2(C(=O)O)CC[C@]3(C)C(=CC[C@@H]4[C@@]5(C)CC[C@H](O)C(C)(C)[C@@H]5CC[C@]43C)[C@H]12 [Ursolic acid (Malol)] | 96.5% and 93.7% | 90.6% | 87.2% | 102% | 98.2% | 97% | 81.4% | 92.8%
36 | CC(C)Cc1ccc([C@@H](C)C(=O)NS(C)(=O)=O)cc1 [Reparixin (Repertaxin)] | 102% and 97.5% | 98.4% | 97.6% | 99.2% | 95.7% | 98.4% | 93.3% | 105%
37 | CCN(CC)CC(=O)Oc1ccc(NC(C)=O)cc1 [Propacetamol hydrochloride] | 90.2% and 83.3% | 86.5% | 94.2% | 90.2% | 93.6% | 94.7% | 86.4% | 96.7%
38 | COc1cc2c(c(OC)c1OC)-c1c(cc3c(c1OC)OCO3)C[C@H](C)[C@](C)(O)[C@H]2OC(=O)c1ccccc1 [Schisantherin A] | 102% and 111% | 97.5% | 89.3% | 102% | 100% | 102% | 106% | 102%
39 | O=C(O)Cc1cccc(OCCCN(Cc2cccc(C(F)(F)F)c2Cl)CC(c2ccccc2)c2ccccc2)c1 | 98.2% and 93.9% | 92.9% | 97.9% | 113% | 88.6% | 96.7% | 90.9% | 98.5%
40 | COc1cc(F)c(F)c(Nc2ccc(I)cc2F)c1NS(=O)(=O)C1(C[C@H](O)CO)CC1 [Refametinib (RDEA119, Bay 86-9766)] | 53.8% and 59.1% | 62.1% | 31.8% | 33% | 30.7% | 22.7% | 35.4% | 35.1%
41 | Cc1cccc(Nc2ccncc2S(=O)(=O)NC(=O)NC(C)C)c1 [Torsemide (Demadex)] | 100% and 105% | 102% | 101% | 103% | 105% | 101% | 103% | 104%

Reference: the supplement of paper PMC10981050
